Results on one compound are retold here after PubChem BioAssay (Tox21).

“And” between values parts separate entries of the source, which are not always exact repeats. Identical values can stand only once. Records with an inconclusive call do not appear. Where a structure was tested more than once in an assay, its records may differ in their call. The source made the active and inactive calls. Calls follow the shape of the dose curve; as a rule, active = well fitted curve in the direction sought with a large enough effect in the repeat runs; inconclusive = weak or mixed curves; inactive = no such curve, though single readings can be large; an effect the other way counts as inactive or inconclusive.

Assay [1] in a line: qHTS assay for identifying genotoxic compounds that show differential cytotoxicity against isogenic chicken DT40 cell lines with known DNA damage response pathways - wild type cell line (AID 743012). Also: nearly all actives have a fitted effect of over 60% in size. In outline:
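Quantitative HTS on parental DT40 cells: 40 h compound treatment at 37 C/5% CO2, with viability then determined by CellTiter-Glo luminescence. Values serve as the DNA repair-proficient reference for differential cytotoxicity.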
(In general: In qHTS, concentration-response curves come from the screen itself.)

Assay [2] is described as follows: qHTS assay for identifying genotoxic compounds that show differential cytotoxicity against isogenic chicken DT40 cell lines with known DNA damage response pathways - Rev3 mutant cell line (AID 743014). Also: nearly all actives have a fitted effect of over 55% in size. Also: potency is read from the fitted curve at half-maximal effect.
Assay [3] can be described thus: qHTS assay for identifying genotoxic compounds that show differential cytotoxicity against isogenic chicken DT40 cell lines with known DNA damage response pathways - Rad54/Ku70 mutant cell line (AID 743015). Also: nearly all actives have a fitted effect of over 60% in size.

For the compound `CC(C)C(=O)OCC(C)(C)C(OC(=O)C(C)C)C(C)C` (stereo not drawn), the Potency entry in assay [1] and in assay [3] was “inactive” each time. Moreover, the Potency result in assay [2] is “inactive and 19.3 µM (active)”.
